HT1080 IDH1KD tx: kills HT-1080 cells with IDH1 knockdown; HT-1080 IDH1 knockdown viability, ATP luminescence, 48 h; Potency, µM (top dose mostly 46.1 µM), usual class: cytotoxic; 360,000 compounds, 2% hits
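Knockdown cells (IDH1KD HT-1080) received compounds 2 h after plating at 750 cells/well and were kept 48 h at 37 °C in 5% FBS RPMI. A CellTiter-Glo luminescence read gave % activity for curve fitting.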
IL-1B inflam inh: blocks inflammasome-driven IL-1 beta release | THP-1 LPS/ATP IL-1B secretion, AlphaLISA, 16 h; stronger effect = lower value | activity change, % at 57.5 µM | 360,000 compounds, 4.7% hits | AID 743279; in the data active means activity change below about -50%; inconclusive means mostly about -30% to -49%
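THP-1 cells pretreated 1 hr with compounds (up to 57.5 uM final), then stimulated with LPS (250 ng/mL final) plus ATP (1.25 mM final); secreted IL-1B measured by AlphaLISA after 16 hr, decreased signal indicating inhibition.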
DT40 TDP1 CPT: DT40-hTDP1 cell growth loss with CPT; chicken DT40 Tdp1-/-;hTDP1 cells + 20 nM CPT, ATP luminescence, 48 h; Potency, µM (titrated, usually from 46.2 µM), usual class: inhibitors; 420,000 compounds, 12% hits; AID 686979; further: nearly all actives have a fitted effect of over 55% in size
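Cell growth measured by CellTiter-Glo luminescence after a minimum 48 h, 37 C compound exposure with 20 nM CPT in Tdp1-knockout DT40 cells stably expressing hTDP1, seeded 400/well; qHTS titration format.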
HT1080-NT tox: kills 2HG-producing HT-1080-NT fibrosarcoma cells; HT-1080-NT fibrosarcoma viability, CellTiter-Glo ATP luminescence, 48 h; Potency, µM (top dose mostly 46.1 µM), actives largely listed as cytotoxic; 360,000 compounds, 1.6% hits;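 further: NT is the 2HG producing partner of a matched IDH1 knockdown line; nearly all actives have a fitted effect of over 55% in size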
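Read-out is CellTiter-Glo luminescence after 10 minutes at room temperature, following 48 hours' compound treatment of HT-1080-NT cells (750 cells/well, RPMI, 5% FBS, 37 degrees C).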
ELG1 repair inh: ELG1-dependent DNA repair inhibition | AID 504467 | 330,000 compounds, 2.3% hits | Potency, µM (doses to about 46.1 µM), most hits filed as inhibitors | HEK293T ELG1-luciferase reporter, luminescence, 16 h; DNA damage induced by 5-fluorouridine; further: nearly all actives have a fitted effect of over 55% in size
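Reporter activity after DNA damage by 5-fluorouridine is monitored. Compound-treated cells incubate 16 hr at 37 °C, then ONE-Glo is added for 30 min before luminescence reading.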
TDP1 cell noCPT: qHTS for Inhibitors of human tyrosyl-DNA phosphodiesterase 1 (TDP1): qHTS in cells in absence of CPT; DT40 Tdp1-/- hTDP1 cells, no CPT, ATP luminescence, 48 h; Potency, µM (series often up to 46.2 µM), most hits filed as inhibitors; 420,000 compounds, 15% hits; AID 686978, 2013; further: nearly all actives have a fitted effect of over 55% in size
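No-CPT arm: Tdp1-/-;hTDP1 DT40 cells (400/well) plus compounds, incubated ≥48 hr at 37 °C. Readout CellTiter-Glo luminescence.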
Numbers stand for hits; - = inactive; ? = inconclusive; . = no result given. Compounds with a hit are over-represented: about 19% of the library has one in this group of screens. Unless noted, the call rests on the fitted dose curve; in most records, active means well fitted curve in the direction sought with a large enough effect; inconclusive means small, poorly fitted or top-dose-only effect, or another doubt; inactive means no such curve, though single readings can be large; an effect the other way counts as inactive or inconclusive.

SMILES	HT1080 IDH1KD tx	IL-1B inflam inh	DT40 TDP1 CPT	HT1080-NT tox	ELG1 repair inh	TDP1 cell noCPT
CCN(CC)C(=O)Cn1cc(C(=O)C(=O)Nc2ccc3c(c2)OCCO3)c2ccccc21	?	?	18µM	?	?	23µM
Cc1ccc(C)c(-c2cc(C(=O)N/N=C/c3cccnc3)c3ccccc3n2)c1	-	-	?	-	-	?
Cc1noc(C)c1COc1ccc(C(=O)NNC(=O)c2ccccc2F)cc1	6.51µM	-	2.31µM	?	-	1.46µM
Cc1ccc(NC(=O)Cn2cnc3sc(C)c(S(=O)(=O)N4CCN(c5ncccn5)CC4)c3c2=O)cc1F	.	.	-	.	.	?
CN1c2ccccc2C(O)=C(C(=O)Nc2ccccc2)S1(=O)=O	-	-	?	-	-	?
Cc1ccc(CN2CCN(/N=C/C(Br)=C\c3ccccc3)CC2)cc1	-	.	?	-	?	4.1µM
CC(C)C(NC(=O)C1CC(=O)N(Cc2ccccc2)C1)c1nc2ccccc2[nH]1 (centres undefined)	-	-	-	-	-	-
COc1cc2oc(=O)cc(-c3cccc(-c4ccc(C(F)(F)F)cc4)c3)c2c(OC)c1OC	-	-	23µM	-	-	15µM
N#CC(C#N)=c1ccc2c(c1)NC1(CCCCC1)N=2	23µM	-104	12µM	?	?	10µM
O=C(c1ccc2c(c1)OCO2)N1CCN(S(=O)(=O)c2ccc(Cl)cc2)CC1	-	-	-	-	-	-
Oc1ccccc1CNc1ccc(OC(F)(F)F)cc1	?	-89.2	-	18.4µM	?	?
COc1ccc2oc(C(=O)N(C)CCOc3ccccc3)c(C)c2c1	-	-	-	-	?	-
Cc1ccccc1-c1ccc2ncnc(-n3ccnc3)c2c1	.	.	21µM	.	.	21µM
COc1ccc(C(=O)C[n+]2cc(-c3ccc(OC)cc3)n3c2CCCC3)cc1	?	-	9.2µM	-	7.3µM	6.5µM
CC(C)NC(=O)N(C)C[C@@H]1OCc2cn(nn2)CCCC(=O)N([C@H](C)CO)C[C@H]1C	-	-	-	-	.	-
CC(=O)OC(C)C1C2=C(C(=O)CC1(C)O)C(=O)c1c(ccc(-c3ccc4c(c3O)C(=O)C3=C(C4=O)C(C(C)OC(C)=O)C(C)(O)CC3=O)c1O)C2=O (centres undefined)	-	-	1.2µM	-	.	1.5µM
ClCc1ncc(-c2ccc(Cl)cc2)o1	-	?	14.6µM	-	-	16.4µM
CN(C(=O)CSCC(=O)Nc1ccc(Cl)cc1)C1CCCCC1	-	-53	?	?	-	15µM
O=S(=O)(Nc1cccc(Cl)c1)c1ccc(-n2cccn2)cc1	-	-	-	-	-	?
CCCCn1nnnc1C(c1cc2ccccc2o1)N1CCN(C(=O)OCC)CC1 (centres undefined)	-	?	?	-	.	?
CCC(=O)N1c2ccccc2CC1C(=O)NCc1cccc(C)c1 (centres undefined)	.	.	-	.	.	-
O=S(=O)(c1cccs1)N1CCN(c2ncccn2)CC1	-	-	-	-	-	-
CCOC(=O)c1sc2nc(C)nc(N3CCN(S(=O)(=O)c4ccccc4)CC3)c2c1C	-	-	8.2µM	-	23µM	6.5µM
O=C(CN1C(=O)CSc2ccc(S(=O)(=O)N3CCOCC3)cc21)NCc1ccc(F)cc1	-	-	-	-	-	-
C=CCC[C@@H](Cc1ccc(F)cc1)C(=O)OC[C@@H](Cc1c[nH]c2ccccc12)NC(=O)[C@@H](CC=C)CC(=O)NCCO	-	-64.6	?	-	?	?
SMILES	HT1080 IDH1KD tx	IL-1B inflam inh	DT40 TDP1 CPT	HT1080-NT tox	ELG1 repair inh	TDP1 cell noCPT
COc1ccc(CCN(C)C(=O)C2CCN(C(=O)Nc3ccccc3)CC2)cc1OC	-	-	-	-	-	-
CC(=O)c1cc(F)c(N2CCCC2)cc1C	-	-	20.6µM	-	-	20.6µM
CC1=NOC(=O)/C1=C\c1ccc(-c2ccccc2Br)o1	?	-96.4	6.51µM	-	?	5.8µM
COc1cccc2cc(C(=O)NC3CC4CCC3C4)oc12 (centres undefined)	-	-	?	-	-	?
O=C(/C=C\Nc1ccccc1Br)c1ccc2c(c1)OCO2	?	-	-	?	?	?
O=C(CN1CCCCC1)Nc1cc(Cl)ccc1Cl	-	-	?	-	-	-

From PubChem BioAssay
